Data on eight compounds can be found in the supplement of paper PMC9262897, “Low-cost anti-mycobacterial drug discovery using engineered E. coli” (Nature Communications, 2022).

Where a name gives a salt, the structure may show the parent alone. ± gives the standard deviation of the averaged measurements.

The test system of the assay is E. coli TESEC Mtb Alr. Nature of the assay: growth (OD600 after 10 h); higher = more growth (less inhibition). Particulars: compound 0.1 mM. The method, then:
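TESEC Mtb Alr E. coli, or the Alr+ wild-type control, in 384-well plates with Prestwick library compounds at 0.1 mM and 1% DMSO, across arabinose induction levels of 1E3 to 1E7 nM. Growth is read as OD600 after 10 h at 37 °C in triplicate biological replicates.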

[1] abbreviates: arabinose 1000 nM, raw OD600 reference: median of DMSO wells 0.294, cell-free background 0.041.
The mark [2] stands for this setting: arabinose 10000 nM, raw OD600 reference: median of DMSO wells 0.264, cell-free background 0.041.
[3] abbreviates: arabinose 100000 nM, raw OD600 reference: median of DMSO wells 0.201, cell-free background 0.041.
Where [4] appears, read: arabinose 1000000 nM, raw OD600 reference: median of DMSO wells 0.193, cell-free background 0.041.
Where [5] appears, read: arabinose 10000000 nM, raw OD600 reference: median of DMSO wells 0.146, cell-free background 0.041.

In the case of `CN1CCN(c2c(F)cc3c(=O)c(C(=O)O)cn(CCF)c3c2F)CC1` [Fleroxacin], the growth under setting [1] turned out to be 0.04717 ± 0.00045; the growth under setting [2] worked out at 0.0416 ± 0.0006; the growth under setting [3] was found to be 0.0505 ± 0.0014; the growth under setting [4] came out at 0.0445 ± 0.00081; the growth under setting [5] came to 0.0554 ± 0.00072.

On to `CN(C)CCC(c1ccccc1)c1ccccn1` (stereo not given) [Pheniramine maleate], for which the growth by setting is: under setting [1], 0.289 ± 0.0087; under setting [2], 0.242 ± 0.0091; under setting [3], 0.191 ± 0.0028; under setting [4], 0.162 ± 0.0033; under setting [5], 0.14 ± 0.0047.

For `COCCCOc1ccnc(C[S+]([O-])c2nc3ccccc3[nH]2)c1C` (stereo not given) [Rabeprazole Sodium salt], the growth is, setting by setting: under setting [1], 0.213 ± 0.023; under setting [2], 0.262 ± 0.011; under setting [3], 0.135 ± 0.0037; under setting [4], 0.0782 ± 0.0026; under setting [5], 0.1339 ± 0.0007.

Regarding `Nc1cc(C(Cl)=C(Cl)Cl)c(S(N)(=O)=O)cc1S(N)(=O)=O` [Clorsulon], the growth was 0.278 ± 0.0056 under setting [1]; 0.269 ± 0.0061 under setting [2]; 0.214 ± 0.029 under setting [3]; 0.179 ± 0.0043 under setting [4]; 0.15 ± 0.0072 under setting [5].

On to `COc1ccc2c(c1)C(=O)N(CCc1ccc(S(=O)(=O)NC(=O)NC3CCCCC3)cc1)C(=O)C2(C)C` [Gliquidone], for which the growth was determined as 0.0483 ± 0.0024 under setting [1]; 0.04083 ± 0.00021 under setting [2]; 0.0728 ± 0.0039 under setting [3]; 0.0491 ± 0.00068 under setting [4]; 0.119 ± 0.0032 under setting [5].

Take `CC(=O)OCC(=O)[C@@]12N=C(C)O[C@@H]1C[C@H]1[C@@H]3CCC4=CC(=O)C=C[C@]4(C)[C@H]3[C@@H](O)C[C@@]12C` [Deflazacort]: the growth turned out to be 0.213 ± 0.009 under setting [1]; 0.256 ± 0.0029 under setting [2]; 0.193 ± 0.02 under setting [3]; 0.168 ± 0.0053 under setting [4]; 0.1533 ± 0.00035 under setting [5].

As to `COc1c2occc2c(OC)c2c(=O)cc(C)oc12` [Khellin], the growth reads like this: under setting [1], 0.2539 ± 0.0022; under setting [2], 0.245 ± 0.0065; under setting [3], 0.189 ± 0.0037; under setting [4], 0.149 ± 0.0057; under setting [5], 0.1439 ± 0.00044.

As to `OC(c1cc(C(F)(F)F)nc2c(C(F)(F)F)cccc12)C1CCCCN1` (stereo not given) [Mefloquine hydrochloride], the growth runs as follows: under setting [1], 0.0401 ± 0.0013; under setting [2], 0.0392 ± 0.0005; under setting [3], 0.0403 ± 0.00056; under setting [4], 0.0392 ± 0.00017; under setting [5], 0.0398 ± 0.00036.
